Most compounds without a hit are left out; they make up all but 2.9% or so of the library.
LYPLA2 counter – blocks human lysophospholipase 2, a PME1 counter-screen. O95372. recombinant LYPLA2, FP-Rh probe fluorescence polarization. inhibition, % at 5.9 µM. actives 0.38% (n = 320,000). AID 2177;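 active = inhibition above the screen-wide mean plus 3 SD, limit set per campaign, cut at about 26% in these data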
Target sequence (O95372 whole entry, looked up): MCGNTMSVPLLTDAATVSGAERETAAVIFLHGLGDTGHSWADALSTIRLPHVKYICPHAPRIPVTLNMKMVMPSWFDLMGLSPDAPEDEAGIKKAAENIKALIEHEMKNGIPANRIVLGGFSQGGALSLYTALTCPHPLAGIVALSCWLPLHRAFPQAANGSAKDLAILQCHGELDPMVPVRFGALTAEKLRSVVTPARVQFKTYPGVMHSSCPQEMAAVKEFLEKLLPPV
PAFAH2 FP inh – inhibitors of human PAFAH2 | Q99487 | actives 0.99% (n = 340,000) | inhibition, % at 3.39 µM | recombinant PAFAH2, FP-rhodamine activity probe, fluorescence polarization;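 active = inhibition above the mean over all tested compounds plus 3 SD, cut at about 30% in these data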;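 note: inhibitors block probe labeling of enzyme so polarization drops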
PAFAH1B3 FP inh – PAFAH1B3 (human) inhibition | Q15102 | recombinant PAFAH1B3, FP-rhodamine probe, fluorescence polarization | inhibition, % at 3.39 µM | actives 0.28% (n = 340,000) | AID 492972;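 active = inhibition above the screen-wide average of all tested compounds plus 3 SD, cut at about 25% in these data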
Target sequence (Q15102 whole entry, looked up): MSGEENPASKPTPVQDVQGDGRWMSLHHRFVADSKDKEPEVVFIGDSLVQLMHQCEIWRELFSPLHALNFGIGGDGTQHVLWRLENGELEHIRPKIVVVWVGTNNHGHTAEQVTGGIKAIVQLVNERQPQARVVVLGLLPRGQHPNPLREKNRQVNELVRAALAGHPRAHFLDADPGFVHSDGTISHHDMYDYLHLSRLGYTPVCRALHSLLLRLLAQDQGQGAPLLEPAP
LYPLA1 counter – blocks human lysophospholipase 1, a PME1 counter-screen. O75608. recombinant LYPLA1, FP-Rh probe fluorescence polarization. inhibition, % at 5.9 µM. actives 0.16% (n = 320,000). AID 2174;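 active = inhibition above the mean of all tested compounds plus 3 SD, set per campaign, cut at about 14% in these data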;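 note: inhibitors block serine hydrolase probe labeling of LYPLA1 so polarization falls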
PAFAH1B2 FP inh – inhibitors of human PAFAH1B2; P68402; recombinant PAFAH1B2, FP-rhodamine activity probe, fluorescence polarization; inhibition, % at 3.39 µM; actives 1.2% (n = 340,000);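 active = inhibition above the mean of all tested compounds plus 3 SD, cut at about 24% in these data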
pPAFAH FP inh – pPAFAH (human) enzyme inhibition. Q13093. recombinant pPAFAH, FP-rhodamine probe fluorescence polarization. inhibition, % at 3.39 µM. actives 1.5% (n = 330,000). AID 463082;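 active = inhibition above the mean inhibition across the screen plus 3 SD, cut at about 25% in these data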;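 note: inhibitors block binding of the rhodamine activity-based probe so polarization drops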
PAFAH2 confirm – confirmation of human PAFAH2 inhibitors; actives 65% (n = 2,300); AID 493030; shares compounds with PAFAH2 FP inh; inhibition, % at 3.39 µM; recombinant PAFAH2, FP-rhodamine activity probe, fluorescence polarization;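 active = mean inhibition over three repeats above a set limit taken from the earlier primary screen, cut at about 30% in these data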;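 note: inhibitor blocks binding of rhodamine activity probe so polarization falls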
Hits are given with their value; i = inactive; nt = not tested or not shown.

SMILES	LYPLA2 counter	PAFAH2 FP inh	PAFAH1B3 FP inh	LYPLA1 counter	PAFAH1B2 FP inh	pPAFAH FP inh	PAFAH2 confirm
COc1ccccc1/C=N/OC(=O)c1ccc(F)cc1	i	77	i	i	i	i	64
C=CCOC(=O)C1=C[C@H](c2csc3ccccc23)C[C@H](OCc2ccc(CO)cc2)O1	i	i	i	i	i	i	nt
Cc1ccc(NC(=O)NC2CCN(S(=O)(=O)c3ccc(F)cc3)CC2)cc1	i	i	i	i	i	i	nt
O=C(COC(=O)c1ccc(O)cc1O)NC12CC3CC(CC(C3)C1)C2	i	75	i	i	i	i	60
Cc1ccc(C(=O)Oc2oc(-c3ccco3)nc2C=Nc2ccc(Cl)cc2)cc1	i	41	i	i	i	i	i
NC(=O)C1CCN(C2=C(NS(=O)(=O)c3ccccc3)C(=O)c3ccccc3C2=O)CC1	i	i	i	i	i	i	nt
O=C(COC(=O)/C=C/c1cccc(Cl)c1)NC1CCCC1	i	74	i	i	i	i	66
COc1ccc(CCNC(=O)C(=O)NCC2CCCN2S(=O)(=O)c2cc(C)ccc2C)cc1 (stereo unspecified)	i	i	i	i	i	i	nt
Cc1ccccc1S(=O)(=O)Cc1ccc(C(=O)NCc2ccco2)o1	i	i	i	i	i	i	nt
Cc1ccc2[nH]c(=O)c(CN(Cc3ccccc3)C(=S)NCCCN(C)C)cc2c1	i	i	i	i	i	i	nt
CC1CC1C(=O)OCC(=O)Nc1ccc(Cl)cn1 (stereo unspecified)	nt	47	i	nt	i	i	39
COc1cccc(NC(=O)COC(=O)c2ccco2)c1	i	68	i	i	i	i	63
COc1cc(C=c2c3ccccc3n3c2cc(-c2ccccc2)[n+]3C)cc(OC)c1OC	nt	55	i	nt	i	nt	i
Cc1nn(CC(=O)NCC2CCCO2)c(C)c1[N+](=O)[O-] (stereo unspecified)	i	i	i	i	i	i	nt
O=C(COC(=O)/C=C/c1cccc(C(F)(F)F)c1)NC1CCCCCC1	i	31	i	i	i	i	43
Cc1ccc(S(=O)(=O)NCC(=O)OCc2csc(-c3ccccc3)n2)cc1	i	i	i	i	i	i	nt
O=C(COC(=O)c1cccnc1Cl)Nc1cc(S(=O)(=O)N2CCCCCC2)ccc1Cl	nt	32	i	nt	i	nt	i
O=C(COC(=O)c1ccc(O)cc1)Nc1cccc(S(=O)(=O)N2CCCCC2)c1	i	52	i	i	i	i	55
COC(=O)Nc1c(-c2ccccc2)nc2ccc(C)cn12	i	i	i	i	i	i	nt
CCOC(=O)C1CC2=C(CCCC2=O)NC1=O (stereo unspecified)	nt	32	i	nt	i	nt	i
O=C1c2ccccc2C(=O)N1C1CCCCC1	i	i	i	i	i	i	nt
COc1cnc(-c2ccccn2)nc1Oc1ccccc1Cl	i	i	i	i	i	i	nt
C=CCN1C(=O)CN=C1Nc1ccccc1	i	i	i	i	i	i	nt
COCCOC1CCN(Cc2cn(Cc3ccccc3)nc2-c2cc3ccccc3o2)CC1	i	i	i	i	i	i	nt
O=c1oc(-c2ccco2)nc2c1cnn2-c1ccccc1	i	85	i	i	i	i	59
SMILES	LYPLA2 counter	PAFAH2 FP inh	PAFAH1B3 FP inh	LYPLA1 counter	PAFAH1B2 FP inh	pPAFAH FP inh	PAFAH2 confirm
COc1cccc(OC(=O)N2CCOCC2)c1	i	i	i	i	i	i	nt
O=C(c1ccc(N2CCCCS2(=O)=O)cc1)N1CCN(c2ccccc2F)CC1	i	i	i	i	i	i	nt
Cc1cc(=O)oc2cc(OCC(=O)N3CCCC3)ccc12	nt	i	i	nt	i	i	nt
Cc1ccc(NC(=O)COC(=O)c2ccco2)cc1C	i	77	i	i	i	i	59
CCOC(=O)c1sc(NCC2CCCO2)nc1C (stereo unspecified)	i	i	i	i	i	i	nt
Cc1ccc(NC(=O)COC(=O)c2ccc3c(c2)OCO3)cc1S(=O)(=O)N1CCCCC1	i	69	i	i	i	i	63
Fc1ccccc1CSc1ncnc2c1ncn2C1CCCCO1 (stereo unspecified)	nt	i	i	nt	i	nt	nt
O=c1oc(-c2cccs2)nc2sc3c(c12)CCC3	i	56	i	i	i	i	48
O=C(NC(=S)Nc1ccc2c(c1)OCCO2)c1ccccc1	i	i	i	i	i	i	nt
COc1cccc(NC(=O)COC(=O)C2CC2)c1	nt	69	i	nt	i	i	57
O=C1c2ccccc2[C@@H]2C[C@@H](O)[C@H](Nc3cccc(C(F)(F)F)c3)CCN12	nt	40	i	nt	i	i	30
Cc1ccc(C(=O)n2nc(-n3cccc3)c3c(C)cc(C)nc32)cc1	nt	49	i	nt	i	nt	51
N#CCCN(C(=O)CSc1nnc(-c2ccncc2)n1C1CC1)c1ccccc1	i	i	i	i	i	i	nt
O=c1c2c(nc3nc(COc4ccccc4)[nH]n13)CCC2	i	61	i	i	i	i	56
O=C(NCc1ccc(F)cc1)C1CCCN(S(=O)(=O)c2cccc3nsnc23)C1 (stereo unspecified)	i	i	i	i	i	i	nt
O=C(c1cc(-c2ccc(Cl)cc2Cl)on1)N1CCN(C(=O)c2ccco2)CC1	i	65	i	i	i	i	41
CC(C)=CC(=O)OCC(=O)Nc1ccc(Cl)cn1	i	52	i	i	i	i	43
COc1cccc(NC(=O)COC(=O)c2sccc2C)c1	nt	82	i	nt	i	i	82
O=c1cc(-c2ccccc2)nc2cc(-c3ccc(F)cc3)[nH]n12	i	64	i	i	i	i	i
CCN(CC)S(=O)(=O)c1ccc(O)c(C(=O)OCC(=O)Nc2ccc(OC(F)(F)F)cc2)c1	i	38	i	i	i	i	i
CCN(CC)S(=O)(=O)c1ccc(O)c(C(=O)OCC(=O)Nc2cc(C)c(C)cc2[N+](=O)[O-])c1	i	i	i	i	i	i	nt
Cc1ccccc1NC(=O)CN1C(=O)S/C(=C\c2ccc(-c3cccc(C(=O)O)c3C)o2)C1=O	i	i	i	i	i	i	nt
COc1cc(OC)c(/C=C2\SC(=O)N(CC(=O)Nc3ccccc3F)C2=O)c(OC)c1	i	i	i	i	i	i	nt
O=C(O)CNC(=S)N(Cc1ccc(F)cc1)C1CCCCC1	i	i	i	i	i	i	nt
CCS(=O)(=O)c1ccc(O)c(NC(=O)COc2ccccc2)c1	i	48	i	i	i	i	44
O=C(COC(=O)Cc1ccc(Br)cc1)NCC1CCCO1 (stereo unspecified)	nt	i	i	nt	i	i	nt
CCS(=O)(=O)c1ccc(O)c(NC(=O)NC2CCCCC2)c1	i	81	i	i	i	i	64
CC(=O)c1c(C)[nH]c(C(=O)OCC(=O)N2CCc3ccccc3C2)c1C	i	30	i	i	i	i	i
Cc1ccc2cc(-c3noc(C4CCCO4)n3)c(=O)[nH]c2c1 (stereo unspecified)	i	i	i	i	i	i	nt
